Records with an inconclusive call do not appear. Active and inactive are the calls of the source. Rule for the calls: active = hit-call score of the fitted dose curve at least 0.9, where 1 is the maximum; inconclusive = response in the unintended direction; inactive = score below 0.9.
Molecular target: human Thyroid Receptor alpha (THRa1), THRA (gene 7067) (UniProt P10827)
Assay: ATG_THRa1_TRANS: Attagene TRANS-FACTORIAL HepG2 Assay for human Thyroid Receptor alpha (THRa1) (AID 2283014)
Procedure: ATG_TRANS is a cell-based, multiplexed-readout assay that uses HepG2, a human liver cell line, with measurements taken at 24 hours after chemical dosing in a 24-well plate.ATG_THRa1_TRANS is one of 30 assay component(s) measured or calculated from the ATG_TRANS assay. It is designed to make measurements of mRNA induction, a form of inducible reporter, as detected with fluorescence intensity signals by Reverse transcription polymerase chain reaction (RT-PCR) and Capillary electrophoresis technology.Data from the assay component ATG_THRa1_TRANS was analyzed into 1 assay endpoint. This assay endpoint, ATG_THRa1_TRANS, was analyzed in the positive analysis fitting direction relative to DMSO as the negative control and baseline of activity. Using a type of inducible reporter, measures of mRNA for gain-of-signal activity can be used to understand the reporter gene at the transcription factor-level as they relate to the gene THRA. Furthermore, this assay endpoint can be referred to as a primary readout, because this assay has produced multiple assay endpoints where this one serves a reporter gene function. To generalize the intended target to other relatable targets, this assay endpoint is annotated to the nuclear receptor intended target family, where the subfamily is non-steroidal.
Human liver HepG2 cells are transiently transfected with multiple reporter transcription units (MRTUs) in 6-well plates using FuGene 6 reagent (Roche; 3 ml FuGene/1 mg DNA). The MRTU constructs are regulated by a cis-regulating element (promoter). […] A major difference between the CIS and TRANS system is that in CIS activities of endogenous TFs are measured, whereas the TRANS assay evaluates changes in activities of exogenous, chimeric NR-Gal4 proteins. […] At the end of 24 hour incubation, total RNA was isolated using TriZol reagent (Invitrogen). The isolated RNA is then reverse-transcribed using oligo(dT) primer and Mo-MLV reverse transcriptase (Invitrogen) with DNAse I (Ambion) treatment for 30 min. The one-tenth of the produced cDNA was amplified by PCR using Taq DNA polymerase (Invitrogen) and two reporter sequence-specific primers. The PCR products were fluorescently labeled by primer extension with 6-arboxyfluorescein (6-FAM) 5'-labeled reporter sequence-specific primer (2 min at 95 C, 20 s at 68 C and 10 min at 72 C) and these products were digested with 5U of HpaI (New England Biolabs) for 2h at 37 C. The fragments were purified using Qiaquick PCR columns (Qiagen), analyzed on an ABI 3130xL genetic analyzer (Applied Biosystems) with peak positions identified by using a set of X-rhodamine (ROX)-labeled MapMarker1000 molecular weight standards (BioVentures). The raw capillary electrophoresis data was processed using Attagraph software (Attagene).

Chain of human Thyroid Receptor alpha (THRa1), THRA (gene 7067) (P10827 whole entry, looked up): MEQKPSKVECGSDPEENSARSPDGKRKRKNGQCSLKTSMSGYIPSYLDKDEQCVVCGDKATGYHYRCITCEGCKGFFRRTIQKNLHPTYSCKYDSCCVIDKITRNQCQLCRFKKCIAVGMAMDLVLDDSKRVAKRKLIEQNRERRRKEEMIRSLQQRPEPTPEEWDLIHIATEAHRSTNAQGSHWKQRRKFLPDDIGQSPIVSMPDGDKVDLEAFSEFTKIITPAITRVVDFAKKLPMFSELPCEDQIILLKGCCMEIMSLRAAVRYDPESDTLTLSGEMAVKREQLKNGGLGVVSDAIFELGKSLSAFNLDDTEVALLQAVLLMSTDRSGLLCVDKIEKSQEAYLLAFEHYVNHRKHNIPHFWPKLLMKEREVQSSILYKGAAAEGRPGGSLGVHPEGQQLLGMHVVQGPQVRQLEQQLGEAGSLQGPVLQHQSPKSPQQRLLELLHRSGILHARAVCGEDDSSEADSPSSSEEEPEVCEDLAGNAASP

outcome, inactive:
CC=Cc1ccc(OC)c(OC)c1, Nc1ccc(N)c2c1C(=O)c1ccccc1C2=O, CCC1CCCCC1, CC(=O)c1ccccn1, Cc1cc(C)nc(NS(=O)(=O)c2ccc(N)cc2)n1, O=[N+]([O-])c1ccc(O)cc1C(F)(F)F, COC(=O)c1cccnc1, CCCOC(=O)c1c(Cl)c(Cl)c(Cl)c(Cl)c1C(=O)OCCC, C=CC(=O)OCCC#N, COS(=O)(=O)O, Cc1ccc(OC(=O)c2ccccc2O)cc1, CC(O)C1CCCCC1 (stereo not given), c1ccc(CCc2ccccc2)cc1, Cc1cccc(Nc2ccccc2)c1, CCOC(=O)COC(=O)c1cc(Oc2ccc(C(F)(F)F)cc2Cl)ccc1[N+](=O)[O-], CCN(CC)C(=O)N(CC)CC, c1ccc2cc(Nc3ccc(Nc4ccc5ccccc5c4)cc3)ccc2c1, CC(C)Nc1nc(N)nc(Cl)n1, CCCCC1CCC(O)CC1 (stereo not given), CC=CC=CCOC(=O)C(C)C, Cc1ncc[nH]1, C#CC(C)N(C)C(=O)Nc1ccc(Cl)cc1 (stereo not given), Cc1c(C2(c3cc(Br)c(O)c(Br)c3C)OS(=O)(=O)c3ccccc32)cc(Br)c(O)c1Br, CCCCCCCCC=CCCCCCCCC1=NCCN1CCO, CC[N+](C)(CC)CC, COc1ccc(N)c([N+](=O)[O-])c1, C=CC(=O)OCCCC, CC(C)C[C@H](NC(=O)OCC1c2ccccc2-c2ccccc21)C(=O)O, CCCCC(CC)COC(C)=O (stereo not given), C=CC(C)C#N (stereo not given), CS(=O)(=O)c1ccc(C2=C(c3ccccc3)C(=O)OC2)cc1, CCCCCCCCCCCCCCN(CCO)CCO, CS(C)=O, O=C(Nc1ccc2c(O)c(N=Nc3ccc(N=Nc4ccc(S(=O)(=O)O)cc4)cc3)c(S(=O)(=O)O)cc2c1)c1ccccc1, NCCNc1cccc2ccccc12, CCN(CCN)c1cccc(C)c1, Clc1cc(Cl)c(-c2c(Cl)c(Cl)cc(Cl)c2Cl)cc1Cl, CCC(C)c1cc([N+](=O)[O-])cc([N+](=O)[O-])c1OC(=O)OC(C)C (stereo not given)

AC50, active:
CCCCCCC(C)Nc1ccc(Nc2ccccc2)cc1 (stereo not given) 27.1 µM, N#Cc1ccc(CC(=O)c2cccc(C(F)(F)F)c2)cc1 42 µM

Source: PubChem BioAssay (EPA / NIEHS)
